Several values for one entry are separate records, joined by “and”; a condition that tells them apart may be missing. Identical values can stand only once. Inconclusive results are not listed. Where a call stands in place of a potency, no number is given. Activity calls are given as the source filed them. Calls follow the shape of the dose curve; as a rule, active = well fitted curve in the direction sought with a large enough effect; inconclusive = small, poorly fitted or top-dose-only effect, or another doubt; inactive = no such curve, though single readings can be large; an effect the other way counts as inactive or inconclusive.
What was measured:
[1] = molecular target: Cellular tumor antigen p53 (Homo sapiens) (UniProt P04637); experiment: Primary qHTS for small molecule compounds that upregulate eGFP-tagged delta133p53alpha (in N-terminal) cells. (AID 2060322); conditions: NCI-H358 eGFP-delta133p53alpha fluorescence, 24 h; activation: active compounds read high; also: nearly all actives have a fitted effect of over 75% in size; also: potency is read from the fitted curve at half-maximal effect;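 as to activation: cells pre-induced with doxycycline then dosed without doxycycline; series mostly up to about 56 µM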
Chain of Cellular tumor antigen p53 (Homo sapiens) (P04637 whole entry, looked up): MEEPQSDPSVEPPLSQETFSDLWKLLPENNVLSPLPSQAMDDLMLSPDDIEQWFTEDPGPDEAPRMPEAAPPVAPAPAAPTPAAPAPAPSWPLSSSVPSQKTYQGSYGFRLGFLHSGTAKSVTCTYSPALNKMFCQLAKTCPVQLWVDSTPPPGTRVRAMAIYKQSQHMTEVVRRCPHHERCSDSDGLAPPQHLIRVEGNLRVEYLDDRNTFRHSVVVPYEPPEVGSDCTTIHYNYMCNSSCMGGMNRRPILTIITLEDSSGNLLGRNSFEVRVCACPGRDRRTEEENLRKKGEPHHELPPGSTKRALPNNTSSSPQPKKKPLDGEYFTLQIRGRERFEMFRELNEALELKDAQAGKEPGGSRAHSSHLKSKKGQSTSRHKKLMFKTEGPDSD
Method in brief: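 NCI-H358 cells pre-induced 24 h with 10 ng/ml doxycycline for eGFP-delta133p53alpha, plated dox-free and exposed 24 h at 37C to titrated compounds. Fixed, Hoechst-stained; gated GFP peak intensity by laser scanning cytometry, normalized to DMSO (0%) and 57.5 uM 5-azacytidine (100%).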

[2] = molecular target: Aldehyde dehydrogenase, mitochondrial (Homo sapiens) (UniProt P05091); experiment: qHTS for Inhibitors of the Aldehyde Dehydrogenase Family (ALDH2) Primary screen (AID 2061308); also: nearly all actives have a fitted effect of over 55% in size
[3] = molecular target: Retinaldehyde dehydrogenase 3 (Homo sapiens) (UniProt P47895); experiment: qHTS for Inhibitors of the Aldehyde Dehydrogenase Family (ALDH1A3) Primary screen (AID 2061315)

| SMILES | activation [1] | Potency [2] | Potency [3] | Potency [1] | activity change, negative = inhibition [2] | activity change, negative = inhibition [3] |
| --- | --- | --- | --- | --- | --- | --- |
| C[C@H]1CC(=O)C2=C(C1)C(O)C(O)[C@@]1(O)[C@H]2C(=O)c2cccc(O)c2[C@@H]1O (some centres undefined) | 3.05% (inactive) | inactive | inactive | – | – | – |
| CC(=O)O[C@H]1C[C@@]2(C)[C@@H](CC[C@H]3[C@@]4(C)C=CC(=O)[C@@H](C)[C@@H]4[C@H](OC(C)=O)C(=O)[C@@]32C)/C1=C(\CCC=C(C)C)C(=O)O | -16% (inactive) | inactive | inactive | – | – | – |
| CS/C=C/C(=O)O[C@@H]1CCC2=CC(=O)C(=C(C)C)C[C@]2(C)[C@H]1C | -1.79% (inactive) | inactive | inactive | – | – | – |
| CC(=O)O[C@H]1C[C@@](O)(C(C)C)C2[C@@H](OC(=O)c3ccc(O)cc3)C[C@@]3(C)O[C@H]3C[C@]21C (some centres undefined) | -6.11% (inactive) | inactive | inactive | – | – | – |
| CC(O)C(O)/C=C/C=C/C(=O)O[C@@H]1C=C2COC(=O)[C@]2(O)[C@@]2(C)CCCC(C)(C)C12 (some centres undefined) | -18.3% (inactive) | inactive | inactive | – | – | – |
| COc1cc(O)cc(C)c1C(=O)OC1C(CO)OC(n2ccc(=O)[nH]c2=O)C1OC(C)=O (centres undefined) | -6.11% (inactive) | inactive | inactive | – | – | – |
| Cc1cc(F)ccc1-c1nc(NCCN=C(N)NC#N)nc2c1ccc(=O)n2-c1c(F)cccc1F | -4.46% (inactive) | inactive | inactive | – | – | – |
| Cc1ccc2c(Nc3ccc(Cl)cc3)nccc2c1Nc1ncccc1-c1ncnc2nc[nH]c12 | – | inactive | inactive | 9.53 µM (active) | – | – |
| C[C@@H]1O[C@@H](O[C@H]2[C@@H]3C=CO[C@@H](O[C@@H]4O[C@H](CO)[C@@H](O)[C@H](O)[C@H]4O)[C@@H]3[C@@]3(CO)O[C@@H]23)[C@H](O)[C@H](OC(=O)/C=C/c2ccc(O)cc2)[C@H]1OC(=O)/C=C/c1ccc(O)cc1 | -13% (inactive) | inactive | inactive | – | – | – |
| C=C(C(=O)O)C1CC(O)C2(C)CCCC(C)(O)C2C1 (centres undefined) | 1.53% (inactive) | inactive | inactive | – | – | – |
| COC(=O)c1cc(OC)cc(OC)c1C(=O)c1c(OC)cc2c(c1O)C1CCC(O)C(C)(O2)O1 (centres undefined) | 25.2% (inactive) | inactive | inactive | – | – | – |
| C=C[C@@]1(C)CC(=O)C2[C@](C)(O1)[C@@H](OC(C)=O)[C@@H](O)[C@H]1C(C)(C)CCC[C@]21C (some centres undefined) | -4.33% (inactive) | inactive | inactive | – | – | – |
| NS(=O)(=O)Nc1ncnc(OCCOc2ncc(Br)cn2)c1-c1ccc(Br)cc1 | 18.1% (inactive) | inactive | inactive | – | – | – |
| CC1(C)CC[C@]2(C(=O)O)CC[C@]3(C)C(=CCC4[C@@]5(C)CC[C@H](O[C@@H]6O[C@H](C(=O)O)[C@@H](O)[C@H](O)[C@H]6O)C(C)(C)C5CC[C@]43C)C2C1 (some centres undefined) | 11.5% (inactive) | inactive | inactive | – | – | – |
| O=C(O)CCCCCC[C@H]1C(=O)NC(=O)N1CC[C@@H](O)C1CCCCC1 | -1.67% (inactive) | inactive | inactive | – | – | – |
| O=C(O)CC1(O)C(=O)Nc2ccccc21 (centres undefined) | 1.79% (inactive) | inactive | inactive | – | – | – |
| CCC(O)(C(=O)OCc1ccccc1NC(=O)CCC(=O)O)C(C)O (centres undefined) | 4.58% (inactive) | inactive | inactive | – | – | – |
| C=C1CCC2[C@@](C)(C=O)CCC[C@]2(C)[C@H]1CC/C(C)=C/CO (some centres undefined) | 18.3% (inactive) | inactive | inactive | – | – | – |
| CC(C)/C=C1\NC(=O)C(C(C)C)n2c1nc1ccccc1c2=O (centres undefined) | -10.7% (inactive) | inactive | inactive | – | – | – |
| CC[C@H]1OC(=O)[C@H](C)C(=O)[C@H](C)[C@@H](OC2O[C@H](C)C[C@H](N(C)C)[C@H]2O)[C@@H](C)C[C@@H](C)C(=O)/C=C/[C@]1(C)O (some centres undefined) | -4.58% (inactive) | inactive | inactive | – | – | – |
| COC(=O)C[C@H]1[C@]2(C)C3=C(C)[C@H](c4ccoc4)C[C@H]3O[C@@H]2[C@H](O)C2[C@](C)(C(=O)OC)C=CC(=O)[C@@]21C (some centres undefined) | 2.29% (inactive) | inactive | inactive | – | – | – |
| C#Cc1cnc2[nH]c(=O)n(C(CC)CC)c2n1 | -4.77% (inactive) | inactive | inactive | – | – | – |
| CC(C)(O)C1CC=C(C(=O)OC[C@H]2O[C@@H](Oc3cc(C(=O)O)cc(O)c3O)[C@H](O)[C@@H](O)[C@@H]2O)CC1 (some centres undefined) | -22.1% (inactive) | inactive | inactive | – | – | – |
| COC(=O)C1=C[C@@H](O)[C@@H](O)[C@H](O[C@@H]2O[C@H](CO)[C@@H](O)[C@H](O)[C@H]2OC(=O)/C=C/c2ccccc2)C1 | -26% (inactive) | inactive | inactive | – | – | – |

| SMILES | activation [1] | Potency [2] | Potency [3] | Potency [1] | activity change, negative = inhibition [2] | activity change, negative = inhibition [3] |
| --- | --- | --- | --- | --- | --- | --- |
| NC(=NCCCCCCN=C(N)/N=C(\N)Nc1ccc(Cl)cc1)/N=C(\N)Nc1ccc(Cl)cc1 | – | inactive | inactive | 30.1 µM (active) | – | – |
| C[C@]1(OC(=O)/C=C/c2ccccc2)C[C@H](O)[C@]2(O)C=CO[C@@H](O[C@@H]3O[C@H](CO)[C@@H](O)[C@H](O)[C@H]3O)C12 (some centres undefined) | -18.3% (inactive) | inactive | inactive | – | – | – |
| CCC/C=C/C(=O)O[C@H]1CC(C)(C)CC2[C@@]13[C@H](O)C[C@]1(C)[C@@]2(CCC2[C@@]4(C)CC[C@H](O[C@@H]5O[C@H](C(=O)O)[C@@H](O)[C@H](O[C@@H]6O[C@H](CO)[C@H](O)[C@H](O)[C@H]6O[C@@H]6O[C@@H](C)[C@H](O)[C@@H](O)[C@H]6O[C@@H]6OC[C@](O)(CO)[C@H]6O)[C@H]5O[C@@H]5O[C@H](CO)[C@H](O)[C@H](O)[C@H]5O)C(C)(C)C4CC[C@]21C)O[C@H]3O (some centres undefined) | -12.5% (inactive) | – | – | – | 11.6% [at 11.2 µM] (inactive) | 11% [at 11.2 µM] (inactive) |
| C=C1C(OC(C)=O)CCC2(C)CCC(C(C)(C)O)CC12 (centres undefined) | -3.05% (inactive) | inactive | inactive | – | – | – |
| Cc1cn2cc(C(=O)N(C)CCO)cc(NC3CCOc4cccc(C)c43)c2n1 (centres undefined) | -10.3% (inactive) | inactive | inactive | – | – | – |
| CC(C)c1cc(-c2ccc(F)c3ccccc23)nc(N)n1 | -13.4% (inactive) | inactive | inactive | – | – | – |
| CC(=O)OC1C[C@@]2(C)[C@@H](CC[C@@H](C)[C@]23Cc2c(O)cc4c(c2O3)CNC4=O)C(C)(C)[C@@H]1O (some centres undefined) | 9.92% (inactive) | inactive | inactive | – | – | – |
| CC1(C)CC[C@@]2(C(=O)O[C@@H]3O[C@H](CO)[C@@H](O)[C@H](O)[C@H]3O)C(C1)C1=CCC3[C@@]4(C)CC[C@@H](O[C@@H]5O[C@H](C(=O)O)[C@@H](O[C@@H]6OC[C@@H](O)[C@H](O)[C@H]6O)[C@H](O[C@@H]6OC[C@](O)(CO)[C@H]6O)[C@H]5O)C(C)(C)C4CC[C@@]3(C)[C@]1(C)C[C@H]2O (some centres undefined) | -19.8% (inactive) | inactive | inactive | – | – | – |
| CC1(O)CCC2C(C3C1CCC3(C)O)C2(C)C (centres undefined) | -1.79% (inactive) | inactive | inactive | – | – | – |
| C=C(C)[C@@H]1CC=C(COC(=O)NC(=O)c2ncn3c(=O)n(C)nnc23)CC1 | 10% (inactive) | inactive | inactive | – | – | – |
| NC1Nc2ccccc2C1(N)CC1NC(=O)C(Cc2ccccc2)NC(=O)C(Cc2ccccc2)NC1=O (centres undefined) | -3.05% (inactive) | inactive | inactive | – | – | – |
| CCC(CC)Nc1nc(C)c(-c2ccc(OC(F)(F)F)cc2OC)nc1OC | -3.57% (inactive) | inactive | inactive | – | – | – |
| O=C(Nc1ccc(-c2ccncc2)cc1)N[C@H](CO)c1ccccc1 | -25.9% (inactive) | inactive | inactive | – | – | – |
| CC1(C)CC[C@]2(C(=O)O[C@@H]3O[C@H](CO)[C@@H](O)[C@H](O)[C@H]3O)CC[C@]3(C)C(=CCC4[C@@]5(C)CC[C@H](O[C@@H]6O[C@H](C(=O)O)[C@@H](O[C@@H]7O[C@H](CO)[C@@H](O)[C@H](O)[C@H]7O)[C@H](O)[C@H]6O)C(C)(C)C5CC[C@]43C)C2C1 (some centres undefined) | -26.7% (inactive) | inactive | inactive | – | – | – |
| CCCC(=O)O[C@@H]1[C@@H]2[C@@H](OC(C)=O)[C@]3(C)C(=O)[C@H]4[C@@H](OC(C)=O)C(C)(C)C[C@H]4[C@]3(C)C(=O)[C@@]2(OC(C)=O)C[C@@H]1C | -10.7% (inactive) | inactive | inactive | – | – | – |
| CCOP(=O)(Cc1ccc(C(=O)Nc2ccc(Br)cc2C#N)cc1)OCC | 2.33% (inactive) | inactive | inactive | – | – | – |
| CCN1C(=O)c2ccccc2C1Nc1ccc(OCCN2CCCCC2)cc1 (centres undefined) | -18.4% (inactive) | inactive | inactive | – | – | – |
| CNC(=O)c1ccccc1Sc1ccc2c(/C=C/c3ccccn3)n[nH]c2c1 | -18.6% (inactive) and -9.82% (inactive) | inactive | inactive | – | – | – |
| CCOC(=O)c1ccc(OCCN2C[C@H](O)[C@@H](O)[C@H](O)[C@H]2CO)cc1 | -6.33% (inactive) | inactive | inactive | – | – | – |
| CC(C)S(=O)(=O)NC[C@@H]1CC(c2ccc(N3CCCC3)c(F)c2)=NO1 | 0.333% (inactive) | inactive | inactive | – | – | – |
| COc1cc(-c2nc(N[C@H](CO)Cc3ccccc3)ccc2C(=O)NCCOc2ccccc2)cc(OC)c1OC | -11.9% (inactive) | inactive | inactive | – | – | – |
| CC(C)(O)/C=C/CC(C)(O)C1C(O)CC2(C)C3CCC4C(C)(C)C(=O)CCC4(C)C3CCC12C (centres undefined) | 2.29% (inactive) | inactive | inactive | – | – | – |
| CCC(C)(O)C(O)C(=O)OCc1ccc(O[C@@H]2O[C@H](CO)[C@@H](O)[C@H](O)[C@H]2O)c(OC)c1 (some centres undefined) | -5.36% (inactive) | inactive | inactive | – | – | – |
| C[C@@H]1O[C@@H](O[C@H]2[C@H](O[C@H]3CC[C@@]4(C)C(CC[C@]5(C)C4C=C[C@]46OC[C@@]7(CCC(C)(C)C[C@H]74)[C@@H](O[C@@H]4O[C@@H](C)[C@H](O)[C@@H](O)[C@H]4O)C[C@]65C)[C@]3(C)CO)O[C@H](CO)[C@@H](O)[C@@H]2O[C@@H]2O[C@H](CO)[C@@H](O)[C@H](O)[C@H]2O)[C@H](O)[C@H](O)[C@H]1O (some centres undefined) | 0% (inactive) | inactive | inactive | – | – | – |

From PubChem BioAssay (NCATS)
